Measured values taken from ChEMBL document CHEMBL3988442, “University of Dundee, Small-Polar-MMV Screening Library” (2021).
For some assays here: Potency and affinity values are given separately.

Key:
Parameters in all cases: scale not given: direction of the effect not stated beside the values
[1] = target: Protein translocase subunit SecA (Escherichia coli (strain K12)) (UniProt P10408); assay: Assay to Identify E. coli SecA ATPase Inhibitors; assay type: functional; settings: 30 µM
[2] = target: T1, Ubiquitin-activating enzyme e1, putative (Leishmania donovani (strain BPK282A1)) (UniProt E9BSI1); assay: Leishmania donovani Ubiquitin Activating Enzyme (LdE1); assay type: functional; settings: 30 µM
T1 sequence (whole entry): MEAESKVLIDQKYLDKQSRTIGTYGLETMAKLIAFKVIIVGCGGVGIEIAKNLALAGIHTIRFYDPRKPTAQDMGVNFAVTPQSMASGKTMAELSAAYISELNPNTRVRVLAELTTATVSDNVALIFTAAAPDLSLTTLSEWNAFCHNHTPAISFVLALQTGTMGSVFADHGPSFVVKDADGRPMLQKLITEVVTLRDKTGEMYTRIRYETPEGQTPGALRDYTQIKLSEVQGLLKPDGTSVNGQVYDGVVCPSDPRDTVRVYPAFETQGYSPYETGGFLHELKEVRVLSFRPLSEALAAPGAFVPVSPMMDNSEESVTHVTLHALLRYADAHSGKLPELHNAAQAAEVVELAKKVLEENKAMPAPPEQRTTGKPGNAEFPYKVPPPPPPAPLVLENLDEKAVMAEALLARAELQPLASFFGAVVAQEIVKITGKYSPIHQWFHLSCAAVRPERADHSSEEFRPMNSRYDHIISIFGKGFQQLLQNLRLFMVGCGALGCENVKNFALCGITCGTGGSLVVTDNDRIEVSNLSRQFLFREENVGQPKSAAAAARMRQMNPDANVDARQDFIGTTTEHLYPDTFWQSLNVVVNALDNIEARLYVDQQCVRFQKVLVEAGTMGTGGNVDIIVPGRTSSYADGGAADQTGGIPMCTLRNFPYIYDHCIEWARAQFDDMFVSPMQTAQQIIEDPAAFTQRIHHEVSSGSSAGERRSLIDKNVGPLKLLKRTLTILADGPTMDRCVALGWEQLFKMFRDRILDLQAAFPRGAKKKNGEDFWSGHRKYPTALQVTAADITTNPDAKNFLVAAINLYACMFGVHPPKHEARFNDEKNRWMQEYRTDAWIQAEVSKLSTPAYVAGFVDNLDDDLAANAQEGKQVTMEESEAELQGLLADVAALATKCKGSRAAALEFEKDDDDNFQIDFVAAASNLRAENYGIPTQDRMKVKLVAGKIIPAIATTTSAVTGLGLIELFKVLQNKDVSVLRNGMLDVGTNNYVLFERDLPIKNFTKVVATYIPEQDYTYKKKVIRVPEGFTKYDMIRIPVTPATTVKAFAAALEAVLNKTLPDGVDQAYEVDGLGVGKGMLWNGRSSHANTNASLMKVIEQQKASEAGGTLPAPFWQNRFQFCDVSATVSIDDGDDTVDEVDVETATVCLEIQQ

[3] = target: AMP-activated protein kinase, AMPK (Homo sapiens) (UniProt P54646+O43741+P54619+Q9UGJ0+Q9Y478+Q13131+Q9UGI9); assay: AMP-dependent Kinase enzyme assay. An in vitro enzyme assay that detects ADP turnover that is directly proportional to AMPK activity. This uses naive AMPK that is activated during the assay with MK-8722; assay type: functional; settings: 30 µM
[4] = target: Sialic acid-binding Ig-like lectin 9 (Homo sapiens) (UniProt Q9Y336); assay: Hs-Siglec9 ALPHAscreen SOP 20170721; settings: 10 µM
Sialic acid-binding Ig-like lectin 9 (Homo sapiens), sequence (Q9Y336 whole entry): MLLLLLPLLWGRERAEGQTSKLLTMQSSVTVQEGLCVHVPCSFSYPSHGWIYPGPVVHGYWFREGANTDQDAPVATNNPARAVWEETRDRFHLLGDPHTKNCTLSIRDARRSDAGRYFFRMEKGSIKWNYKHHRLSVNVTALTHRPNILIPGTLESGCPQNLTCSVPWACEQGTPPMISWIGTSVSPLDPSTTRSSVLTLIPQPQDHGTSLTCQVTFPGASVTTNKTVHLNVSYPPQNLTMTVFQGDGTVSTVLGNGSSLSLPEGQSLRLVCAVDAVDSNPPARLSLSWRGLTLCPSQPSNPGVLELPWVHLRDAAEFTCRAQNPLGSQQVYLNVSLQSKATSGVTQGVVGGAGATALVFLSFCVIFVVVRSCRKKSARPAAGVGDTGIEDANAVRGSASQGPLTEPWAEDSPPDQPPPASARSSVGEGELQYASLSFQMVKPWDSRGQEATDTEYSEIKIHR

Trypanosoma cruzi = assay: Trypanosoma cruzi phosphomannomutase and mannose-1-phosphate guanylyltransferase assay; assay type: functional; settings: 10 µM
[5] = target: T2, Arginase-2, mitochondrial (Homo sapiens) (UniProt P78540); assay: in vitro enzyme assay to detect the production of urea directly proportional to the activity of Arginase II; assay type: functional; settings: 33.3 µM; also: in the data most compounds retested in dose-response had high values
T2 sequence (whole entry): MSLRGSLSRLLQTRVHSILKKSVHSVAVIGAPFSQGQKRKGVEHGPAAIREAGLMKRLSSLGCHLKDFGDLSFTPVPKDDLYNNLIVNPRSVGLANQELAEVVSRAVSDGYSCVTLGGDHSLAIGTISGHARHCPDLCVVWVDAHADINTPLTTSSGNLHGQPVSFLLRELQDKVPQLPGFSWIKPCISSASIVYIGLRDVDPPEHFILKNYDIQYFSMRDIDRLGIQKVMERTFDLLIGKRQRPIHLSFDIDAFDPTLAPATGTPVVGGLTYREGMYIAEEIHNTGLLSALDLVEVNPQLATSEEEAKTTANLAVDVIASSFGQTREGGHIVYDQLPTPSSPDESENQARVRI

[6] = target: T3, Proteasome subunit beta (Trypanosoma cruzi) (UniProt O96673); assay: Trypanosoma cruzi proteasome chymotrypsin-like activity (TcProtChymo) assay.; also: in the data most compounds retested in dose-response had high values; assay type: functional; settings: 9.37 µM
T3 sequence (whole entry): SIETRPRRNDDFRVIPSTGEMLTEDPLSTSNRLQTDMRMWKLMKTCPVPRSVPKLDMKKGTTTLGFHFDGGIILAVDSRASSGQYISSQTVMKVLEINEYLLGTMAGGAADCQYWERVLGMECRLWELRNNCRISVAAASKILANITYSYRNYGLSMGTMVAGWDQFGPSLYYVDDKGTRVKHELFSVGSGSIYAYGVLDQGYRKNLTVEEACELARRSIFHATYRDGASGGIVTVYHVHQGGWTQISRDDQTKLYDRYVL

Homo sapiens = organism: Homo sapiens; assay: To identify inhibition of the IFN signalling (Jak-Stat) pathway via expression of an eGFP reporter gene under the control of an IFN-stimulated response element (ISRE) containing MxA promoter.; assay type: functional; settings: 30 µM
[7] = target: T4, Tyrosyl-tRNA synthetase, putative (Trypanosoma cruzi (strain CL Brener)) (UniProt Q4DSP6); assay: Trypanosoma cruzi tyrosyl tRNA synthetase (TcYRS) _High Tyrosine SOP; assay type: functional; settings: 30 µM; also: in the data most compounds retested in dose-response had high values
T4 sequence (whole entry): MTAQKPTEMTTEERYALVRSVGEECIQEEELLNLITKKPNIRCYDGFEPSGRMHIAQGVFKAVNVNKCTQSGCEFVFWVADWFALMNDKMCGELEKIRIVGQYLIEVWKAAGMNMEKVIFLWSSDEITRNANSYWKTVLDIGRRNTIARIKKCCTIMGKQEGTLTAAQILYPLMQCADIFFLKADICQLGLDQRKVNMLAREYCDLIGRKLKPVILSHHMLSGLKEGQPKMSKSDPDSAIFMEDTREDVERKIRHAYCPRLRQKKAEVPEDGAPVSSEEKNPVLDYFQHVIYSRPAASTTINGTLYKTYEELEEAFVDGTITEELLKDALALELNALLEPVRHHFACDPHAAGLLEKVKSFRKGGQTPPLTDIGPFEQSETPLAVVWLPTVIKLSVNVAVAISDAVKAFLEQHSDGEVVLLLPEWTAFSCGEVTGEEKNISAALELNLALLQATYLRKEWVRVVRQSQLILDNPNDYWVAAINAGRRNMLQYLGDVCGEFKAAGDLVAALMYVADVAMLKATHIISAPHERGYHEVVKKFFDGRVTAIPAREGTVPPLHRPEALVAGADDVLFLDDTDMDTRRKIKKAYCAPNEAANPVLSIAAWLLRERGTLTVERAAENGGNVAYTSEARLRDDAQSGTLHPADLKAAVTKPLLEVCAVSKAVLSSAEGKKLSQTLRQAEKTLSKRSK

[8] = target: T4, Tyrosyl-tRNA synthetase, putative (Trypanosoma cruzi (strain CL Brener)); assay: Trypanosoma cruzi tyrosyl tRNA synthetase (TcYRS) SOP; assay type: functional; settings: 30 µM
[9] = target: Chromo domain-containing protein 1 (Saccharomyces cerevisiae (strain ATCC 204508 / S288c) (Baker's yeast)) (UniProt P32657); assay: ScCHD-1 Enzyme Inhibition Assay; assay type: functional; settings: 30 µM; also: in the data most compounds retested in dose-response had high values
Chromo domain-containing protein 1 (Saccharomyces cerevisiae (strain ATCC 204508 / S288c) (Baker's yeast)), sequence (P32657 whole entry, the tested form may be a part): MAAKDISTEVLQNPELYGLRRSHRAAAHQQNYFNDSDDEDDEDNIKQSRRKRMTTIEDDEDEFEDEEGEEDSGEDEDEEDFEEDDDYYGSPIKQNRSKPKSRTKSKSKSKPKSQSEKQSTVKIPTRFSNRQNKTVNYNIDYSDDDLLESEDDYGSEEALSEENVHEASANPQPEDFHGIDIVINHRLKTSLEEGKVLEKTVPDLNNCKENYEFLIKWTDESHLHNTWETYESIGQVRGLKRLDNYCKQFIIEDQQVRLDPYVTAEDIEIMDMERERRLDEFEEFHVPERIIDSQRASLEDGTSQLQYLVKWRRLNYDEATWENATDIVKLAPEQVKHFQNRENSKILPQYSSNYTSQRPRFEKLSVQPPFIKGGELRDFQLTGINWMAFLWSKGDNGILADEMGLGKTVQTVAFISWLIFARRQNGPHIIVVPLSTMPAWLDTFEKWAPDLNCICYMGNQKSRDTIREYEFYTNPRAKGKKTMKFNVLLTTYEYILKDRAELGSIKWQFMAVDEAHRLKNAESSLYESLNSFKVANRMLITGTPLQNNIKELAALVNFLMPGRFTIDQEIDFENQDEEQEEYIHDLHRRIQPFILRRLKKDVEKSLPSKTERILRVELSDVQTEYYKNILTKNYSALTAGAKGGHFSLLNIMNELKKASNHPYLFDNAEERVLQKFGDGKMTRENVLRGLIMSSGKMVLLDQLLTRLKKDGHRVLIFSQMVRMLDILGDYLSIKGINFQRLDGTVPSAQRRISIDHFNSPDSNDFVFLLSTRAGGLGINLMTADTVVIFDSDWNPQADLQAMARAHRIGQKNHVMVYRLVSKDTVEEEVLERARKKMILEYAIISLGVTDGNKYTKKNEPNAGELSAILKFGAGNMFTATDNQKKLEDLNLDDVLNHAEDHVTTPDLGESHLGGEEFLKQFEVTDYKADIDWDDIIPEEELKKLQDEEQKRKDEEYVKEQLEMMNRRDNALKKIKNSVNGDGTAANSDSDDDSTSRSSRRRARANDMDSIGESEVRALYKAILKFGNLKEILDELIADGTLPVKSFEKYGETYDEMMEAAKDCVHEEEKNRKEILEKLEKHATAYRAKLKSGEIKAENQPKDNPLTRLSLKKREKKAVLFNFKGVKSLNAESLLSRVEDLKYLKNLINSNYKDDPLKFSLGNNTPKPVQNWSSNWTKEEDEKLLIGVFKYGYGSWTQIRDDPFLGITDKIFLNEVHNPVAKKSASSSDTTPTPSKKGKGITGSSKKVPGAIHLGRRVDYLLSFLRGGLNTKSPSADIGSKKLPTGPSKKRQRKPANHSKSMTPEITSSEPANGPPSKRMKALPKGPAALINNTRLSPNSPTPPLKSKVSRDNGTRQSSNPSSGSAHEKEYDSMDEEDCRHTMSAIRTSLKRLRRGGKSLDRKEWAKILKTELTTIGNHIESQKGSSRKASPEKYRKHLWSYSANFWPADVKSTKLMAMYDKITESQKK

Protein translocase subunit SecA (Escherichia coli (strain K12)), sequence (P10408 whole entry): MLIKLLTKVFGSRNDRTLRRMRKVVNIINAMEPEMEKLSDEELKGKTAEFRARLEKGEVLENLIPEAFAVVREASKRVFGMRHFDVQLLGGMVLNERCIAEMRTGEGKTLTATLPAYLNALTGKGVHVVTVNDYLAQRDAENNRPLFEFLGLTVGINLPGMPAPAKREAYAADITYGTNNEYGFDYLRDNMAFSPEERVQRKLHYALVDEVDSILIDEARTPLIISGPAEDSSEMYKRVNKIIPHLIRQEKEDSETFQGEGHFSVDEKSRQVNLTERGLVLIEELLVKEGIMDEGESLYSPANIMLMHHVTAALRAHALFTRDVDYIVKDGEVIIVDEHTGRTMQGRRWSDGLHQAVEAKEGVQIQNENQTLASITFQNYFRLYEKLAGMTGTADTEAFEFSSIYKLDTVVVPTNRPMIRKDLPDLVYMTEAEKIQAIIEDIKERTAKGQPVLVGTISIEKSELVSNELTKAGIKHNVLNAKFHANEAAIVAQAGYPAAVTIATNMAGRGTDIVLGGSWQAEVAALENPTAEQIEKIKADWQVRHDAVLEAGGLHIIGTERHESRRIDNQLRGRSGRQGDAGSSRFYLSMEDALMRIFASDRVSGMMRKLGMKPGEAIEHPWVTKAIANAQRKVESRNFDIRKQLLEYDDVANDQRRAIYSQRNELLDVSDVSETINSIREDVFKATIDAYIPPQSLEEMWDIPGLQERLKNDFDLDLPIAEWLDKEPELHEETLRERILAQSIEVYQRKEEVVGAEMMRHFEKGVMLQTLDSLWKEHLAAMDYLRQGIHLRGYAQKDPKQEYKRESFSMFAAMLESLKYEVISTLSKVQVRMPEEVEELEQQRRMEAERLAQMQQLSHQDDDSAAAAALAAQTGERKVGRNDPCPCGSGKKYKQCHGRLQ

SMILES	Percent Effect [1] [%]	Percent Effect [2] [%]	Percent Effect [3] [%]	Percent Effect [4] [%]	Percent Effect (Trypanosoma cruzi) [%]	Percent Effect [5] [%]	Percent Effect [6] [%]	Percent Effect (Homo sapiens) [%]	Percent Effect [7] [%]	Percent Effect [8] [%]	Percent Effect [9] [%]
CN(Cc1ccccc1)CC1(O)CCCN(CC(C)(C)C)C1=O (configuration not stated)	-2.06	6.94	-11.8	18.9	5.15	-1.77	1.4	-1.36	3.16	0	-0.279
CS(=O)(=O)NC[C@]12COC[C@H]1CN(C(=O)C1CCCCC1)C2	-1.23	0	2.98	-0.175	-1.47	14.3	17.7	-0.518	-20.5	-25.6	3.02
CN(CC(=O)N1CCCC1Cn1cccn1)C1CC1 (configuration not stated)	-4.84	10.1	-1.88	13.2	1.04	0	-0.0819	3.19	1.48	8.86	-3.87
CN1CCN(C(=O)CC2CCN(CCc3ccccn3)CC2)CC1	-2.81	5.2	3.53	5.15	5.58	4.84	3.48	9.07	6.67	18.8	-17.3
O=C(NCCS(=O)(=O)N1CCc2ccccc21)c1c(O)cc(F)cc1F	-5.35	2.6	-0.496	-10.7	4.41	-6.11	8	4.49	-12.4	0	-23.1
N#Cc1ccccc1C(=O)N1CCC2(CC(=O)NC2=O)C1 (configuration not stated)	0.342	10.8	0.526	4.48	-5.21	-2.38	14	14.1	4.76	4.88	-3.81
CCCc1nc(NCCCO)c2c(n1)c(C)nn2CC	-3.3	6.67	9.08	11.8	-1.38	-9.33	14.2	12.4	8.47	12.8	-10.1
Cc1nc(C2CCN(C(=O)c3ccc(=O)n(C)c3)CC2)c2sccn12	-2.51	4.05	3.65	3.19	1.58	-3.02	10.4	3.58	3.23	6.49	-13.8
Cc1ccc(-c2nc(CNC3CCc4ncnn4C3)co2)c(C)c1 (configuration not stated)	-7.34	-41.6	-3.33	17.9	6.18	0	7.09	9.71	10.7	19.5	80.3
CC1CCN(C(=O)c2ccn(COc3ccc(F)cc3)n2)CC1	-1.66	5.2	-0.0433	10.1	2.26	-5.52	25	-6.17	6.45	16.1	-3.54
CC(NC(=O)NCc1cccnc1N1CCCCC1)c1nccs1 (configuration not stated)	-4.11	7.79	4.63	1.05	6.37	-7.12	1.01	2.75	5.83	14.6	-7.32
CN(C)C(=O)N1C[C@H](Oc2ccccn2)[C@H]2OCCC[C@H]21	0.276	0	4.78	2.55	-2.27	0.645	3.65	-2.96	3.17	3.85	-3.5
Cc1cnn(C2CCCN(C(=O)Cc3cn4ccccc4n3)C2)c1 (configuration not stated)	-5.24	19	-2.41	-0.453	-0.103	-1.5	11.8	4.05	1.04	17.7	-26.5
CCc1ncc2c(n1)CN(C(=O)COC)C2	-3.52	8.22	-3.13	-3.99	2.55	1.36	12.1	8.48	9.68	22.5	-4.35
Cc1cc(C(=O)N2CCCC(n3ccnc3C)C2)c(C)s1 (configuration not stated)	-3.98	-5.26	5.18	-0.508	6.52	0	1.44	13.2	1.06	2.6	-2.55
COc1c(CNC2CCN(c3ncccn3)CC2)c(C(C)C)nn1C	-4.79	10.5	4.83	-4.46	-6.26	7.55	2.79	-4.77	6.4	16.1	-4.31
Cc1ccc(OCC(=O)NCC(C)C)nc1	-6.24	13.7	-6.5	6.61	6.94	1.2	4.37	1.54	8.33	11.1	-8.95
CCS(=O)(=O)CCNC(=O)c1ccc(-c2ccc(C)cc2)cc1F	-3.31	5.2	-1.14	2.26	-2.26	-2.76	14.6	18.8	-14	1.24	2.27
CN1CCN(C(=O)Cc2cccc(F)c2)Cc2cccnc21	-3.84	2.6	-0.44	1.15	8.55	-9.65	-0.499	6.92	2.15	3.7	-6.06
O=C(NCC1CCOCC1)[C@@H]1C[C@@H]2CCN(Cc3ccco3)C[C@H]2O1	-0.876	5.33	-1.12	6.61	-5.02	-54.7	10.1	-10.2	2.08	7.5	-6.48
Cn1cnc2c1CCN(Cc1nc(-c3ccsc3)no1)C2	-6.98	18.9	-7.09	15.8	10.7	-3.14	5.57	2.25	7.92	25.6	-9.67
Cc1ccc(C(=O)N2CCC3(CCC(=O)N(CC(N)=O)C3)CC2)c(O)c1	1.03	4.17	-0.266	-3.34	-2.82	-2.65	14.2	-6.14	3.16	5.13	-3
